Measured values from the supplement of paper PMC3545927.
The list shows a part of the results. No count for the full screen is at hand.

Target: furin, P09958
Experiment: furin cleavage Z-score vs untreated control; higher = more cleavage, active = 3.5 or more, inactive = 1 or less, 8 variable residues between constant flanks
Protocol: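 Multiplexed peptide-cDNA fusion cleavage assay. 8-mer variable peptides flanked by constant Cys-Ala (N-term) and Ala-Gly-Asn-Ala-Ser-Ala-Ser-Ala (C-term) and conjugated to a cDNA oligonucleotide were bead-immobilised via the N-terminus. They were treated with purified furin at a 1:10 enzyme:substrate ratio in 50 mM HEPES pH 7.5, 1 mM CaCl2, 100 mM NaCl for 7.5, 15 or 30 min. Released cDNA was counted by next-generation sequencing, and log counts versus no-furin controls were lowess-adjusted and converted to robust Z-scores.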

Sequence of furin, P09958 (P09958 whole entry): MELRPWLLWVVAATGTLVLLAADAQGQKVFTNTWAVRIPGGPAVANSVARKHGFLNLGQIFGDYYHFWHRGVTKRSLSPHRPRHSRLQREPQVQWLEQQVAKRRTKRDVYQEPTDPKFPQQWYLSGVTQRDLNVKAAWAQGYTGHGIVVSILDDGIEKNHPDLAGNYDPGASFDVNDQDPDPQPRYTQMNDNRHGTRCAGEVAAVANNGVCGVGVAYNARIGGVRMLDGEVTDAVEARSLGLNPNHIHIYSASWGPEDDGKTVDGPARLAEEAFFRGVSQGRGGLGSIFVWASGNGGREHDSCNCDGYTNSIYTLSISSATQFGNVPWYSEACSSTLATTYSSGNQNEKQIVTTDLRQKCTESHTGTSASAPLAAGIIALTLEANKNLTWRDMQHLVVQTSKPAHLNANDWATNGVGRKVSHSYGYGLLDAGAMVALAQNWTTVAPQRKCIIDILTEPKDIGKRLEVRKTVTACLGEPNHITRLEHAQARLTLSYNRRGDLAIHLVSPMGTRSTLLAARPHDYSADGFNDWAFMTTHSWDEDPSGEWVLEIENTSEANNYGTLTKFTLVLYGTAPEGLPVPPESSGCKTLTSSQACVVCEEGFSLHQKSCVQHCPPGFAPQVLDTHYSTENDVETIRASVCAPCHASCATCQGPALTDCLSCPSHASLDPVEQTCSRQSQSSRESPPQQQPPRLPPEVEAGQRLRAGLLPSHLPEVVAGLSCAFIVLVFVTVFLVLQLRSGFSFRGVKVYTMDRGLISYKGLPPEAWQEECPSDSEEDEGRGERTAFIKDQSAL

Row | Sequence | furin cleavage Z-score (7.5 min) | furin cleavage Z-score (15 min) | furin cleavage Z-score (30 min)
1 | CAYTNVDQDLAGNASASA [HC711] | -0.889 (inactive) | -0.433 (inactive) | -0.26 (inactive)
2 | CALTVPASAYAGNASASA [HC253] | 0.273 (inactive) | -0.258 (inactive) | 0.0356 (inactive)
3 | CAGPRRPMRPAGNASASA [FS-785] | 0.568 (inactive) | -0.102 (inactive) | -1.31 (inactive)
4 | CACGDIINGLAGNASASA [HC657] | -0.652 (inactive) | -0.156 (inactive) | 0.306 (inactive)
5 | CAENDTDVFVAGNASASA [HC426] | -0.537 (inactive) | 0.514 (inactive) | -0.867 (inactive)
6 | CAEMPRDRRRAGNASASA [FS-325] | -1.37 (inactive) | -0.519 (inactive) | -0.0256 (inactive)
7 | CAAPPRRKRRAGNASASA [FS-976] | 7.74 (active) | 7.56 (active) | 5.8 (active)
8 | CALRFCALARAGNASASA [HC620] | 1.83 | 0.507 (inactive) | -0.572 (inactive)
9 | CAVRNRRKRKAGNASASA [FS-1434] | 8.59 (active) | 9.19 (active) | 8.05 (active)
10 | CACRKRRKRCAGNASASA [FS-17] | 4.55 (active) | 0.934 (inactive) | 1.07
11 | CAGRSEFKRCAGNASASA [FS-1331] | -0.855 (inactive) | -0.736 (inactive) | -0.471 (inactive)
12 | CALRFRRKRRAGNASASA [FS-826] | 11.4 (active) | 12.4 (active) | 10.4 (active)
13 | CALREEVSFRAGNASASA [HC1231] | -0.828 (inactive) | -0.657 (inactive) | -0.791 (inactive)
14 | CARCQRDAMCAGNASASA [FS-2651] | -1.14 (inactive) | 0.877 (inactive) | 1.14
15 | CATGCVVIVGAGNASASA [HC999] | 0.288 (inactive) | -0.105 (inactive) | 1.66
16 | CATTPCCGSWAGNASASA [HC74] | -2.07 (inactive) | -0.069 (inactive) | -1.52 (inactive)
17 | CAEFTLLTRIAGNASASA [FS-988] | -0.861 (inactive) | -1.86 (inactive) | 0.256 (inactive)
18 | CALIFCHSKKAGNASASA [HC856] | -0.592 (inactive) | -0.736 (inactive) | -0.784 (inactive)
19 | CALRFRRKRKAGNASASA [FS-825] | 9.84 (active) | 11 (active) | 8.47 (active)
20 | CAMEEMSQHLAGNASASA [HC8] | 1.27 | 1.33 | 0.916 (inactive)
21 | CALASHPKRAAGNASASA [FS-1355] | -0.0202 (inactive) | 0.46 (inactive) | -0.107 (inactive)
22 | CAAAILRRHVAGNASASA [HC1110] | -1.81 (inactive) | 1.42 | 1.16
23 | CALADREKRAAGNASASA [FS-683] | 5.37 (active) | 7.31 (active) | 4.83 (active)

Row | Sequence | furin cleavage Z-score (7.5 min) | furin cleavage Z-score (15 min) | furin cleavage Z-score (30 min)
24 | CAAAIREKRAAGNASASA [FS-153] | 10.5 (active) | 11.2 (active) | 8.65 (active)
25 | CAEMVTSTWVAGNASASA [HC2166] | -0.179 (inactive) | 0.272 (inactive) | -0.181 (inactive)
26 | CACSGGAYDIAGNASASA [HC813] | -0.539 (inactive) | -1.15 (inactive) | 0.556 (inactive)
27 | CAVVLLLFAGAGNASASA [HC347] | -2.22 (inactive) | 0.376 (inactive) | -0.682 (inactive)
28 | CALLQTASRQAGNASASA [HC1028] | 0.222 (inactive) | 0.569 (inactive) | 0.432 (inactive)
29 | CAPPRRKRRQAGNASASA [FS-71] | 8.73 (active) | 9.48 (active) | 8.32 (active)
30 | CALAALAAYCAGNASASA [HC994] | 0.554 (inactive) | 1.14 | 0.545 (inactive)
31 | CALAARKRRQAGNASASA [FS-604] | 12.2 (active) | 12.1 (active) | 10 (active)
32 | CALLADARVCAGNASASA [HC523] | 0.91 (inactive) | -0.28 (inactive) | -1.13 (inactive)
33 | CALLARDRRQAGNASASA [FS-1025] | 6.87 (active) | 9.4 (active) | 7.76 (active)
34 | CAHGLSAFSLAGNASASA [HC1604] | 0.973 (inactive) | 0.919 (inactive) | 1.37
35 | CAVVYCSMSYAGNASASA [HC2029] | -0.409 (inactive) | -0.331 (inactive) | 0.819 (inactive)
36 | CASTEDLVNLAGNASASA [HC1098] | 0.352 (inactive) | -0.11 (inactive) | -0.537 (inactive)
37 | CAVVCCEMSYAGNASASA [HC113] | 1.04 | -0.157 (inactive) | 2.06
38 | CAKGYRGKRAAGNASASA [FS-448] | 9.98 (active) | 9.64 (active) | 8.26 (active)
39 | CAAKQRGKRAAGNASASA [FS-578] | 7.85 (active) | 6.99 (active) | 6.51 (active)
40 | CAEFKRCWKGAGNASASA [FS-2859] | -0.792 (inactive) | 0.463 (inactive) | -0.89 (inactive)
41 | CAATPRPRRSAGNASASA [FS-980] | 11.1 (active) | 11.2 (active) | 7.55 (active)
42 | CAPLPRPRRSAGNASASA [FS-473] | 6.49 (active) | 5.07 (active) | 4.07 (active)
43 | CALCARPRRSAGNASASA [FS-348] | 10.1 (active) | 10.4 (active) | 9.44 (active)
44 | CAQPPRPFRSAGNASASA [FS-704] | -0.352 (inactive) | 1.58 | -0.0165 (inactive)
45 | CAPRDRPRRSAGNASASA [FS-1384] | 12.7 (active) | 13.7 (active) | 10.6 (active)
